Screening data deposited in PubChem by National Center for Advancing Translational Sciences (NCATS).
An excerpt weighted towards active compounds, which were near 18% of everything screened.
IL-1B inflam inh = qHTS for Inhibitors of Inflammasome Signaling: IL-1-beta AlphaLISA Primary Screen; THP-1 LPS/ATP IL-1B secretion, AlphaLISA, 16 h; stronger effect = lower value; activity change, % at 57.5 µM; 360,000 compounds, 4.7% hits; AID 743279, 2014; in the data active = activity change below about -50%; inconclusive = mostly about -30% to -49%
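THP-1 cells pretreated 1 hr with compounds (up to 57.5 uM final), then stimulated with LPS (250 ng/mL final) plus ATP (1.25 mM final); secreted IL-1B measured by AlphaLISA after 16 hr, decreased signal indicating inhibition.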
RORg inh = qHTS for inhibitors of ROR gamma transcriptional activity. 310,000 compounds, 5.4% hits. AID 2551, 2010. Potency, µM (titrated, usually from 53.6 µM), without a hit: at the top dose activity change, negative = inhibition, usual class: inhibitors. Nuclear receptor ROR-gamma (Mus musculus), P51450. Drosophila S2 Gal4-RORgamma UAS-luciferase reporter, 20 h; also: potency is read from the fitted curve at half-maximal effect; nearly all actives have a fitted effect of over 60% in size
Target sequence (P51450 whole entry, looked up, the tested form may be a part): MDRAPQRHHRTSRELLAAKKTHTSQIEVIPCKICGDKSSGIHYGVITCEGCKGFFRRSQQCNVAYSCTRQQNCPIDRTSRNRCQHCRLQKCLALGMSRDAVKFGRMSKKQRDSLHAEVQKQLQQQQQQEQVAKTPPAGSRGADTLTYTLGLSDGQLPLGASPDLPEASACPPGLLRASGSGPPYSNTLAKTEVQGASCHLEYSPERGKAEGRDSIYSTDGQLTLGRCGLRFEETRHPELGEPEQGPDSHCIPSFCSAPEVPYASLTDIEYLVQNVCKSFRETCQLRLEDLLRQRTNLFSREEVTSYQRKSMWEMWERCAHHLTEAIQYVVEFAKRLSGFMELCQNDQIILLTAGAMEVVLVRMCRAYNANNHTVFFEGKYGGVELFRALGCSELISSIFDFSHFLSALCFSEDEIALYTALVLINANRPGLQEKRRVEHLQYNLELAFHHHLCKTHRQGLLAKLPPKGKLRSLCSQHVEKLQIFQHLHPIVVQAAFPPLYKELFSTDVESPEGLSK
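Schneider cells (Drosophila), stable Gal4 DBD–ROR gamma + UAS-luc; 1 hr cmpd preincubation; Cu2+ induction 700 uM final; 20 hr ambient; luminescence.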
LDHA block = qHTS assay for inhibitors of human lactate dehydrogenase; AID 1347041, 2019; L-lactate dehydrogenase A chain (Homo sapiens), P00338; activity change, % (values are at about 110 or 230 µM); purified LDHA, NADH/diaphorase-resazurin fluorescence; stronger effect = lower value; 480,000 compounds, 0.15% hits; in the data active = activity change below about -30%; inconclusive = mostly about -25% to -30%;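 also: plate controls were DMSO wells for no effect and wells without enzyme for full effect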
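Enzyme activity of human lactate dehydrogenase 5 (2 nM; 0.06 mM NADH, 0.2 mM pyruvate, 5 min, RT) is measured via a resazurin/diaphorase fluorescence readout of residual NADH.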
Gal4-VP16 FLuc = VP16 counterscreen qHTS for inhibitors of ROR gamma transcriptional activity. Potency, µM (series often up to 53.6 µM), for inactives: top-dose activity, negative = inhibition, actives largely listed as inhibitors. 310,000 compounds, 3.5% hits. AID 2546, 2010. Drosophila S2 Gal4-VP16 UAS-luciferase, luminescence, 20 h;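 also: Gal4-VP16 expression switched on by copper sulfate through the metallothionein promoter; potency is read from the fitted curve at half-maximal effect; nearly all actives have a fitted effect of over 50% in size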
DT40 TDP1 CPT = qHTS for Inhibitors of human tyrosyl-DNA phosphodiesterase 1 (TDP1): qHTS in cells in presence of CPT. chicken DT40 Tdp1-/-;hTDP1 cells + 20 nM CPT, ATP luminescence, 48 h. Potency, µM (top dose mostly 46.2 µM), inactives show top-dose activity change, negative = growth inhibition, usual class: inhibitors. 420,000 compounds, 12% hits. AID 686979, 2013; also: potency is read from the fitted curve at half-maximal effect; nearly all actives have a fitted effect of over 55% in size
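Chicken DT40 Tdp1-/- cells stably complemented with human TDP1 were seeded at 400 cells/well in medium containing 20 nM camptothecin, exposed to pin-transferred compounds, and grown at 37 °C for at least 48 hr. Viability was read as ATP luminescence.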
TDP1 cell noCPT = qHTS for Inhibitors of human tyrosyl-DNA phosphodiesterase 1 (TDP1): qHTS in cells in absence of CPT. DT40 Tdp1-/- hTDP1 cells, no CPT, ATP luminescence, 48 h. Potency, µM (titrated, usually from 46.2 µM), without a hit: top-dose activity change, negative = growth inhibition, most hits filed as inhibitors. 420,000 compounds, 15% hits. AID 686978, 2013; also: potency is read from the fitted curve at half-maximal effect; nearly all actives have a fitted effect of over 55% in size
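Chicken DT40 Tdp1-/- cells complemented with human TDP1, screened without camptothecin (DMSO vehicle only), 400 cells/well. Compounds pin-transferred, cells incubated at 37 °C for at least 48 hr. Growth read as ATP-dependent luminescence (CellTiter-Glo, 30 min at RT).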
Starred values were filed as active, the others as inactive; ? = inconclusive; nt = not tested or not shown; [ ] = another dose, or the depositor's remark. Unless noted, calls follow the shape of the dose curve; as a rule, active = well fitted curve in the direction sought with a large enough effect; inconclusive = small, poorly fitted or top-dose-only effect, or another doubt; inactive = no such curve, though single readings can be large; an effect the other way counts as inactive or inconclusive. Unless noted, % is scaled to controls: 0 for no effect and ±100 for the full control effect.

SMILES | IL-1B inflam inh | RORg inh | LDHA block | Gal4-VP16 FLuc | DT40 TDP1 CPT | TDP1 cell noCPT
COc1ccccc1-n1c(-c2ccoc2)nc2ccccc2c1=O | 5 | 22% | -7 | 0% | 12µM* | 18µM*
CC[C@H]1CN(C)CCc2c([nH]c3ccccc23)C(=O)C[C@@H]1/C(=C\OC)C(=O)OC | -7 | nt | 8 | nt | 29µM* | -19%
COc1ccc(Cn2c(O)c(/C=N/NC(=O)c3ccccc3)c(=O)[nH]c2=O)cc1 | -8 | ? | -7 | ? | -25% | ?
CNC[C@H](O)c1ccc(O)cc1 | nt | -1%[16.9 µM] | nt | 5%[17 µM] | nt | nt
CCCN(CCC)c1c([N+](=O)[O-])cc(C(F)(F)F)cc1[N+](=O)[O-] | nt | -5% | nt | -12% | -6% | 0%
Cn1c(O)c(C(=Nc2ccccc2)SCc2ccccc2Cl)c(=O)n(C)c1=O | ? | ? | -1 | -5% | 5.8µM* | 8.2µM*
CC(NCc1ccc(Cl)c(Cl)c1)C(O)c1ccccc1 (stereo unspecified) | ? | 2% | -6 | -1% | 16µM* | ?
COc1ccc([C@@H]2COc3c(ccc4c3C=CC(C)(C)O4)C2)c(OC)c1 | -10 | nt | -11 | nt | 2% | 6%
CO[C@@H](C)[C@](O)(C(=O)OCC1=CCN2CC[C@@H](O)[C@H]12)C(C)C | nt | -3%[16.9 µM] | nt | 10%[17 µM] | nt | nt
O=C(NCc1ccccc1)c1cccc(Nc2nc3ccccc3n3nnnc23)c1 | nt | nt | 2 | nt | 21µM* | 15µM*
OCC1OC(n2cnc3c(Cl)ncnc32)C(O)C1O (stereo unspecified) | nt | -12% | nt | 1% | 9.2µM* | 4.6µM*
CC(O)(CS(=O)(=O)c1ccccc1)C(=O)Nc1ccc(C(F)(F)F)cc1 (stereo unspecified) | 13 | 22% | 1 | -8% | -30% | -18%
C#C[C@]1(O)CCC2C3C(=O)C=C4C=CCC[C@]4(C)C3CC[C@@]21C (stereo partly specified) | -9 | nt | -2 | nt | -23% | ?
S=P(N1CCCCCC1)(N1CC1)N1CC1 | -8 | nt | -8 | nt | 3.3µM* | 4.1µM*
O/N=C1\C(=C\c2ccccc2)N2CCC1CC2 | nt | nt | 14 | nt | nt | nt
CC(=O)NNc1ccccc1 | nt | -12% | nt | -6% | nt | nt
CC(OC(=O)c1cn(C)c2ccccc12)C(=O)NC(C)(C)C (stereo unspecified) | nt | nt | 0 | nt | nt | nt
Cc1ccc(S(=O)(=O)N(C)C[C@H]2Oc3cc(Br)ccc3S(=O)(=O)N([C@H](C)CO)C[C@@H]2C)cc1 | 0 | nt | 1 | nt | 12% | 9%
O=C(Nc1cc(C(F)(F)F)cc(C(F)(F)F)c1)c1cc(Cl)ccc1O | nt | 0.89µM* | nt | 1µM* | nt | nt
CC(CNC(=O)CCS(=O)(=O)c1ccc2c(c1)oc(=O)n2C)c1ccccc1 (stereo unspecified) | 20 | -12% | -4 | 8% | -12% | 33%
CCn1cc(C(=O)NCCc2ccc(Cl)cc2)c(=O)c2cc(S(=O)(=O)N(C)C3CCCCC3)ccc21 | nt | nt | 1 | nt | ? | ?
COc1ccc(CC(=O)N2CCN(C)CC2)cc1 | -15 | -3% | -1 | -6% | 8% | 10%
COc1ccc(Cn2c(O)c(/C=N/NC(=O)c3ccccc3O)c(=O)[nH]c2=O)cc1 | -23 | ? | -11 | ? | 13% | -1%
COc1ccc(NC(=O)Nc2ccc3c(c2)C(=O)N([C@H](C)CO)C[C@H](C)[C@@H](CN(C)Cc2ccc(Cl)c(Cl)c2)OCCCC[C@@H](C)O3)cc1 | ? | nt | 4 | nt | -17% | 16µM*
COc1cccc(C(=O)NCc2nc(-c3cccc(NC(=O)c4ccoc4C)c3)oc2C)c1OC | nt | nt | nt | nt | ? | 6.5µM*
SMILES | IL-1B inflam inh | RORg inh | LDHA block | Gal4-VP16 FLuc | DT40 TDP1 CPT | TDP1 cell noCPT
O=C(O)CSC(c1ccc(F)cc1)c1ccc(F)cc1 | nt | nt | 7 | nt | nt | nt
O=c1c2ccccc2nc(/C=C/c2ccccc2O)n1-c1ccc(Br)cc1 | nt | nt | -12 | nt | ? | 16µM*
CCCn1c(C)c(C(=O)NCC2CC2)c2cc(OC)ccc21 | nt | nt | -3 | nt | nt | nt
COC1C(O)C(C)OC(OC2CCC3(C)C(CC[C@@H]4[C@@H]3CCC3(C)C(C5=CC(=O)OC5)C(O)CC43O)C2)C1O (stereo partly specified) | nt | nt | 3 | nt | nt | nt
Oc1ccccc1O | 29 | -12% | 11 | -13% | -23% | ?
CC(=O)[C@H]1CC[C@H]2[C@@H]3CC[C@@H]4C[C@H](O)CC[C@]4(C)[C@H]3CC[C@]12C | nt | nt | nt | nt | -9% | -20%
Cc1ccc(S(=O)(=O)N(C)C[C@H]2Oc3c(NC(=O)Nc4cccc5ccccc45)cccc3C(=O)N([C@@H](C)CO)C[C@@H]2C)cc1 | ? | nt | 8 | nt | 16µM* | ?
Nc1ncnc2c1ncn2[C@@H]1O[C@@H]2CO[P@](=O)(S)O[C@H]2[C@H]1O | nt | -11% | nt | -22% | nt | nt
CN1CCc2cc3c(c4c2[C@H]1Cc1ccccc1-4)OCO3 | nt | -35% | nt | -26% | nt | nt
C[CH2][Hg][S]c1ccccc1C(=O)O | -112* | 1.1µM* | -21 | 0.63µM* | 0.41µM* | 0.58µM*
S=c1nc(-c2ccccc2)n(-c2ccccc2)[nH]1 | 0 | 10µM* | -11 | ? | ? | -11%
COC(=O)C1=C(c2ccccc2OCc2ccccc2)C[C@@H]2CC[C@H]1N2C(=O)NCc1cccc(F)c1 | ? | nt | 1 | nt | ? | ?
COc1ccc(CCNCc2cccc(F)c2)cc1 | nt | nt | -15 | nt | nt | nt
C[C@@H]1CN([C@H](C)CO)C(=O)CCCn2nncc2CO[C@@H]1CN(C)C(=O)Oc1ccc2ccccc2c1 | -10 | nt | -13 | nt | 8% | 8.2µM*
Cc1c(C(=O)c2ccc3ccccc3c2)c2cccc3c2n1[C@H](CN1CCOCC1)CO3 | nt | 27% | nt | -21% | 12µM* | ?
CN1C(=O)C(=Cc2ccccc2OS(=O)(=O)c2ccccc2)C(=O)N(C)C1=O | -10 | -18% | -10 | -23% | ? | ?
CC(=O)Nc1c2sscc-2n(C)c1=O | nt | 0.4µM* | nt | 0.25µM* | nt | nt
COc1ccc(CCNC(=O)c2cnc3sc(N4CCCCCC4)nn3c2=O)cc1 | nt | nt | -5 | nt | 21µM* | 9.2µM*
O[C@H]1C[C@H](c2ccccc2)N(CC2CCCCC2)C[C@@H]1n1cc(-c2ccc(F)cc2)nn1 | 17 | nt | 4 | nt | 23µM* | 15µM*
CN[C@@H]1C[C@@H](c2ccc(Cl)c(Cl)c2)c2ccccc21 | nt | 3% | nt | 5% | 24µM* | 12µM*
Clc1cccc(CNCCc2ccc3c(c2)OCO3)c1 | -81* | -6% | -12 | 8% | ? | ?
O=C(NCCSc1c(-c2ccc(F)cc2)[nH]c2ccccc12)c1ccc(S(=O)(=O)N2CCOCC2)cc1 | nt | nt | -4 | nt | 5.2µM* | 4.1µM*
